# What was measured:
# AAK1 = settings: concentration: 1 μM, replicates: in singlicate; n = 1
# ABL1-nonphosphorylated = settings: concentration: 1 μM, replicates: in singlicate; n = 1
# ABL1-phosphorylated = settings: concentration: 1 μM, replicates: in singlicate; n = 1
# VPS34 = system: T1, VPS34
# T1 construct: gene PIK3C3
# TRKC = system: T2, TRKC
# T2 construct: gene NTRK3
# 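Wherever %Inh is given: KINOMEscan kinase panel screen.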
# 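Wherever Kd is given: kd values determined as follow-up on hits from a single-replicate KINOMEscan panel screen.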
structure (smiles),measurement,setting,value
COc1ccc(Nc2nccc(N3CCC(NC(=O)c4cccc(NC(C)=O)c4)C3)n2)cc1 (stereo not shown) [GSK1379732],Kd,WNK4,> 10 µM
same,%Inh,AAK1,17%
same,%Inh,ABL1-nonphosphorylated,0%
same,%Inh,ABL1-phosphorylated,0%
CSc1nn2c(=O)cc(N3CCOCC3)nc2n1Cc1cccc(Cl)c1Cl [GSK2347225],Kd,VPS34,0.00072 µM
same,%Inh,AAK1,7%
same,%Inh,ABL1-nonphosphorylated,0%
same,%Inh,ABL1-phosphorylated,0%
Nc1nc(-c2ccc3c(N)n[nH]c3c2)cc(N2CCC[C@@H](C(=O)Nc3ccccc3)C2)n1.O=C(O)C(F)(F)F.O=C(O)C(F)(F)F [GSK2288359],%Inh,AAK1,38%
same,%Inh,ABL1-nonphosphorylated,0%
same,%Inh,ABL1-phosphorylated,0%
O=C(c1ccc(-c2cc(-c3c[nH]nc3-c3ccccn3)ccn2)cc1)N1CCCC1 [GW792479],%Inh,AAK1,12%
same,%Inh,ABL1-nonphosphorylated,74%
same,%Inh,ABL1-phosphorylated,59%
Clc1ccc(-c2cc(-c3c[nH]nc3-c3ccccn3)ccn2)cc1 [GW681251],Kd,TNIK,0.39 µM
same,Kd,TRKC,> 10 µM
same,%Inh,AAK1,2%
same,%Inh,ABL1-nonphosphorylated,0%
same,%Inh,ABL1-phosphorylated,0%
O=C(Nc1ccccc1)Nc1ccc(Oc2ccc3nccn3n2)cc1,Kd,TNNI3K,> 10 µM
same,%Inh,AAK1,0%
same,%Inh,ABL1-nonphosphorylated,66%
same,%Inh,ABL1-phosphorylated,18%
Fc1ccc(Nc2nccc(-c3c(-c4ccc(Cl)cc4)nn4ncccc34)n2)cc1F [GW829058],Kd,TNIK,> 10 µM
same,Kd,ULK2,> 10 µM
same,%Inh,AAK1,0%
same,%Inh,ABL1-nonphosphorylated,0%
same,%Inh,ABL1-phosphorylated,17%
N#Cc1ccc(Oc2ccc(Nc3ncnc4cc[nH]c34)cc2Cl)cc1,%Inh,AAK1,14%
same,%Inh,ABL1-nonphosphorylated,51%
same,%Inh,ABL1-phosphorylated,6%
C[C@H]1CC[C@@H](C(=O)Nc2ccccc2)CN1c1cc(-c2ccc3c(N)n[nH]c3c2)nc(N)n1 [GSK2283293],%Inh,AAK1,23%
same,%Inh,ABL1-nonphosphorylated,0%
same,%Inh,ABL1-phosphorylated,8%
